Here are results for 14 molecules from PubChem BioAssay (NCI).

The structures appear in SMILES notation. This is part of a sample that, as a whole, favours compounds with a hit. Of some 83,000 tested, about 20% had one in any assay.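 Negative percent growth values reflect cell death: -40 means 40% of the cells present at the start died, and -100 means all died.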 A number with no mark means an inactive call. Active and inactive are the calls of the source. The calls were made as follows: active = growth percent below 10; inactive = the rest.

Among the test systems are T-47D breast; BT-549 breast; MDA-MB-435 melanoma; SW-620 colon; MCF7 breast; HCT-116 colon; HCC-2998 colon; KM12 colon.
Assay in all cases: NCI-60 one-dose screen, 48 h (100 = growth as untreated, 0 = no growth, -100 = all killed)
Settings in all cases: 10 µM unless noted

For `O=C1c2ccccc2NC(n2sc3ccccc3c2=O)N1c1ccccc1` (configuration not stated), the growth is 96.4% with T-47D breast; 104% in the experiment with BT-549 breast; 111% with MDA-MB-435 melanoma; 104% in the experiment on SW-620 colon; 94.3% in the experiment on MCF7 breast; 95.7% in the experiment with HCT-116 colon. Besides, the growth in the experiment on HCC-2998 colon was 103%; in the experiment on KM12 colon, 92.9%.
Take `COc1ccc(-c2conc2-c2ccccc2)cc1`: the growth was 52.8% in the experiment with T-47D breast; 29.6% in the experiment on BT-549 breast; -45.4% (active) with MDA-MB-435 melanoma; 19.8% in the experiment on SW-620 colon; 16% with MCF7 breast; 12.3% with HCT-116 colon. The growth in the experiment on HCC-2998 colon was 19.5%; in the experiment with KM12 colon it was 9.21% (active).
Regarding `COc1cc(/C=C/C(=O)/C=C/c2cc(OC)c3c(c2OC)OCO3)c(OC)c2c1OCO2`, the growth in the experiment with T-47D breast was 31%; in the experiment with BT-549 breast it was 31.4%; in the experiment on MDA-MB-435 melanoma it was 11.5%; in the experiment on SW-620 colon, 17.8%; in the experiment on MCF7 breast, 19.1%; in the experiment with HCT-116 colon, 2.58% (active). The growth in the experiment with HCC-2998 colon was 107%; with KM12 colon it was 37%.
With `O=c1[nH][n+](-c2ccc(Br)cc2)no1`, the growth with T-47D breast is 28.1%; with BT-549 breast, 83.1%; in the experiment on MDA-MB-435 melanoma it was 22.6%; in the experiment with SW-620 colon, 36.8%; in the experiment with MCF7 breast it was 32.8%; in the experiment with HCT-116 colon, 79%. Also, the growth is 12.7% in the experiment on HCC-2998 colon and 23.3% in the experiment on KM12 colon.
As for `CNCCCNc1nc2ccccc2c2c(=O)c3cc(OC)ccc3sc12`, the growth with T-47D breast was 81.7%; with BT-549 breast, 89.2%; with MDA-MB-435 melanoma it was 37.3%; with SW-620 colon it was -50.3% (active); in the experiment with MCF7 breast it was 59.4%; in the experiment with HCT-116 colon, 10.3%. Besides, the results for the growth in the experiment with HCC-2998 colon and with KM12 colon were -71% (active) and 35.3%, respectively.
With `COc1ccc(C(=O)N=Nc2c(O)n(C)c3ccccc23)cc1`, the growth was 61.9% with T-47D breast; 103% in the experiment on BT-549 breast; 103% in the experiment on MDA-MB-435 melanoma; 97.3% with SW-620 colon; 61.3% in the experiment with MCF7 breast; 99.7% with HCT-116 colon. Besides, the growth in the experiment on HCC-2998 colon is 117%; in the experiment with KM12 colon it was 95.5%.
With `CNC(=O)c1cc(-n2ccc3cc(NC(=O)c4ccc(N5CCOCC5)c(C(F)(F)F)c4)ccc32)ccn1`, the growth with T-47D breast was 25.8%; in the experiment with BT-549 breast it was 43.8%; in the experiment with MDA-MB-435 melanoma, 76.4%; in the experiment on SW-620 colon it was 75.9%; in the experiment with MCF7 breast, 60.6%; in the experiment on HCT-116 colon it was 38.7%. The growth in the experiment with HCC-2998 colon was 63.8%; in the experiment on KM12 colon, 17.7%.
`COc1cc(C(=O)c2cnc(-c3c[nH]c4cccc(C)c34)[nH]2)cc(OC)c1OC`: the growth with T-47D breast is 52.2%; with BT-549 breast, 38.3%; in the experiment on MDA-MB-435 melanoma, -43.5% (active); in the experiment with SW-620 colon it was 18%; with MCF7 breast, 17.7%; in the experiment with HCT-116 colon, -10.4% (active). The results for the growth with HCC-2998 colon and in the experiment with KM12 colon were 20.1% and 0.911% (active), respectively.
Regarding `O=c1ccn(Cc2cn(-c3c4ccccc4nc4ccccc34)nn2)c(=O)[nH]1`, the growth was 38% in the experiment on T-47D breast; 100% with BT-549 breast; 99.4% in the experiment on MDA-MB-435 melanoma; 93% with SW-620 colon; 36.4% in the experiment with MCF7 breast; 92.4% in the experiment with HCT-116 colon. Further, the growth in the experiment on HCC-2998 colon was 90.5%; in the experiment on KM12 colon, 104%.
For `COc1cc(C(=O)/C=C/c2sc(Cl)nc2Cl)cc(OC)c1OC`, the growth is 28.2% with T-47D breast; 86.2% with BT-549 breast; 98.5% in the experiment with MDA-MB-435 melanoma; -61% (active) with SW-620 colon; -68.1% (active) in the experiment with MCF7 breast; -54.3% (active) with HCT-116 colon. Further, the growth in the experiment on HCC-2998 colon is -58.3% (active); in the experiment with KM12 colon, 28.4%.
For `CCOC(=O)c1cn2ncnc(Oc3ccc(NC(=O)NCCN4CCN(C)CC4)c(Cl)c3)c2c1C`, the growth in the experiment with T-47D breast was 25.5%; in the experiment on BT-549 breast it was 77.8%; with MDA-MB-435 melanoma, 40.7%; in the experiment on SW-620 colon it was 69%; with MCF7 breast, 65.5%; with HCT-116 colon, 45.3%. Moreover, the growth with HCC-2998 colon was 89.2%; in the experiment on KM12 colon, 91.4%.
On to `Cc1ccc(S(=O)(=O)Oc2ccc(NC(=O)c3ccc(Cl)cc3)cc2)cc1`, for which the growth was 98.1% in the experiment on T-47D breast; 90.8% with BT-549 breast; 105% with MDA-MB-435 melanoma; 103% in the experiment on SW-620 colon; 91.8% in the experiment on MCF7 breast; 81% in the experiment on HCT-116 colon. Further, the growth was 104% with HCC-2998 colon and 103% with KM12 colon.
In the case of `COc1cc(C(=O)N/N=C/c2cc3cc(OCc4ccccc4)ccc3nc2OC)cc(OC)c1OC`, the growth with T-47D breast was 54.3%; in the experiment on BT-549 breast, 73.4%; in the experiment on MDA-MB-435 melanoma, 88.3%; in the experiment on SW-620 colon, 91.6%; with MCF7 breast, 78.4%; in the experiment on HCT-116 colon, 85.7%. Also, the growth is 96.7% in the experiment with HCC-2998 colon and 96.2% in the experiment on KM12 colon.
For the molecule `CC([C@H]1CCC2C3CCC4C(=O)C(NC=O)=CC[C@]4(C)C3CC[C@@]21C)N(C)C` (some centres not stated), the growth is -12.7% (active) with T-47D breast; 49.5% with BT-549 breast; -26% (active) with MDA-MB-435 melanoma; -48.5% (active) in the experiment with SW-620 colon; 17.3% in the experiment with MCF7 breast; -7.83% (active) in the experiment with HCT-116 colon. Besides, the growth was 19% in the experiment with HCC-2998 colon and 17.8% in the experiment with KM12 colon.
